# Results published in the supplement of paper PMC4022240.
# ± gives the standard deviation.
# T1: HaloTag-ATRX ADD domain (163-292)
# T1 chain: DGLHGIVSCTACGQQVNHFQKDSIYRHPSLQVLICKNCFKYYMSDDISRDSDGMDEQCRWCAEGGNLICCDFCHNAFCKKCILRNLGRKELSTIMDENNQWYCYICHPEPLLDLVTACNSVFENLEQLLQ
# Assays:
# Assay in all cases: peptide microarray binding signal (635 nm), min-max normalized on array (fraction of array maximum); higher = stronger binding
# [1] = biological target: T1, HaloTag-ATRX ADD domain (163-292)
# In short: (§1)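 Within each library, mean intensities of triplicate spots were min-max scaled to give the binding signal. The spots were histone 13-mer peptide–cellulose conjugates on nitrocellulose with a Cy3 tracer, blocked overnight at 4°C. They were then probed for 1 h at 4°C using biotin-labelled HaloTag reader fusions (10 nM to 1 μM) with streptavidin-Alexa Fluor 647 or rabbit histone antibodies (1:10,000 to 1:2,000) with anti-rabbit Alexa 647, and scanned at 635 nm for signal and 532 nm for misprints on an Axon GenePix 4000B.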
# [2] = biological target: HaloTag-ING2 PHD (mouse Ing2 200-280)
# In short: as §1
# [3] = biological target: anti-H3K4me3 antibody ab8580
# In short: as §1
# [4] = biological target: anti-H3K9me3 antibody ab8898
# In short: as §1
# [5] = peptide region: H4 16-28, peptide modifications: H4R19me2a H4K20me2, binder concentration: 1:2,000 dilution
# [6] = peptide region: H4 16-28, peptide modifications: H4R19me2a H4K20me2, binder concentration: 1:10,000 dilution
# [7] = peptide region: H4 16-28, peptide modifications: H4R19me2a, binder concentration: 1:2,000 dilution
# [8] = peptide region: H4 8-19, peptide modifications: H4R17me2s, binder concentration: 1:2,000 dilution
# [9] = peptide region: H4 8-19, peptide modifications: H4R17me2s, binder concentration: 1:10,000 dilution
# [10] = peptide region: H4 16-28, peptide modifications: H4K20me2, binder concentration: 1:2,000 dilution
# [11] = peptide region: H4 16-28, peptide modifications: H4R19me1 H4K20me1, binder concentration: 1:2,000 dilution
# [12] = peptide region: H4 16-28, peptide modifications: H4R19me1 H4K20me1, binder concentration: 1:10,000 dilution
# [13] = peptide region: H4 16-28, peptide modifications: H4R19me2a H4K20me1, binder concentration: 1:2,000 dilution
# [14] = peptide region: H4 16-28, peptide modifications: H4R19me2a H4K20me1, binder concentration: 1:10,000 dilution
binder,measurement,setting,value
KRHRKVLRDNIQG [H4 16-28 K R H Rme2a Kme2 V L R D N I Q G],peptide microarray binding signal,"[1]; peptide region: H4 16-28, peptide modifications: H4R19me2a H4K20me2, binder concentration: 50 nM",0.0248 ± 0.0013
same,peptide microarray binding signal,"[1]; peptide region: H4 16-28, peptide modifications: H4R19me2a H4K20me2, binder concentration: 500 nM",0.0149 ± 0.00068
same,peptide microarray binding signal,"[2]; peptide region: H4 16-28, peptide modifications: H4R19me2a H4K20me2, binder concentration: 10 nM",0.0209 ± 0.0011
same,peptide microarray binding signal,"[2]; peptide region: H4 16-28, peptide modifications: H4R19me2a H4K20me2, binder concentration: 100 nM",0.0188 ± 0.00076
same,peptide microarray binding signal,[3]; [5],0.00119 ± 1.7e-05
same,peptide microarray binding signal,[3]; [6],0.00348 ± 4.9e-05
same,peptide microarray binding signal,[4]; [5],0.00113 ± 8.4e-05
same,peptide microarray binding signal,[4]; [6],0.00427 ± 0.00011
KRHRKVLRDNIQG [H4 16-28 K R H Rme2a K V L R D N I Q G],peptide microarray binding signal,"[1]; peptide region: H4 16-28, peptide modifications: H4R19me2a, binder concentration: 500 nM",4.76e-05 ± 5.2e-07
same,peptide microarray binding signal,"[2]; peptide region: H4 16-28, peptide modifications: H4R19me2a, binder concentration: 100 nM",0.000213 ± 2.5e-06
same,peptide microarray binding signal,[3]; [7],5.66e-05
same,peptide microarray binding signal,[4]; [7],1.51e-05 ± 1.7e-07
KGLGKGGAKRHRK [H4 8-19 K G L G K G G A K Rme2s H R K],peptide microarray binding signal,"[1]; peptide region: H4 8-19, peptide modifications: H4R17me2s, binder concentration: 50 nM",0.00464 ± 0.00023
same,peptide microarray binding signal,"[1]; peptide region: H4 8-19, peptide modifications: H4R17me2s, binder concentration: 500 nM",0.02 ± 0.00069
same,peptide microarray binding signal,"[2]; peptide region: H4 8-19, peptide modifications: H4R17me2s, binder concentration: 10 nM",0.00173 ± 7.2e-05
same,peptide microarray binding signal,"[2]; peptide region: H4 8-19, peptide modifications: H4R17me2s, binder concentration: 100 nM",0.00184 ± 0.00024
same,peptide microarray binding signal,[3]; [8],0.000132 ± 1.5e-06
same,peptide microarray binding signal,[3]; [9],0.000685 ± 7.2e-06
same,peptide microarray binding signal,[4]; [8],0.000861 ± 4.5e-05
same,peptide microarray binding signal,[4]; [9],0.000807 ± 1.5e-05
KRHRKVLRDNIQG [H4 16-28 K R H R Kme2 V L R D N I Q G],peptide microarray binding signal,"[1]; peptide region: H4 16-28, peptide modifications: H4K20me2, binder concentration: 500 nM",0
same,peptide microarray binding signal,"[2]; peptide region: H4 16-28, peptide modifications: H4K20me2, binder concentration: 100 nM",0.000142 ± 1.7e-06
same,peptide microarray binding signal,[3]; [10],5.66e-05 ± 1.1e-06
same,peptide microarray binding signal,[4]; [10],1.51e-05 ± 1.7e-07
KRHRKVLRDNIQG [H4 16-28 K R H Rme Kme V L R D N I Q G],peptide microarray binding signal,"[1]; peptide region: H4 16-28, peptide modifications: H4R19me1 H4K20me1, binder concentration: 50 nM",0.00552 ± 0.00017
same,peptide microarray binding signal,"[1]; peptide region: H4 16-28, peptide modifications: H4R19me1 H4K20me1, binder concentration: 500 nM",0.01 ± 0.00041
same,peptide microarray binding signal,"[2]; peptide region: H4 16-28, peptide modifications: H4R19me1 H4K20me1, binder concentration: 10 nM",0.00961 ± 0.00044
same,peptide microarray binding signal,"[2]; peptide region: H4 16-28, peptide modifications: H4R19me1 H4K20me1, binder concentration: 100 nM",0.0145 ± 0.0033
same,peptide microarray binding signal,[3]; [11],0.0027 ± 0.00027
same,peptide microarray binding signal,[3]; [12],0.002511 ± 2.2e-05
same,peptide microarray binding signal,[4]; [11],0.00143 ± 4.1e-05
same,peptide microarray binding signal,[4]; [12],0.002133 ± 2e-05
KRHRKVLRDNIQG [H4 16-28 K R H Rme2a Kme V L R D N I Q G],peptide microarray binding signal,"[1]; peptide region: H4 16-28, peptide modifications: H4R19me2a H4K20me1, binder concentration: 50 nM",0.00382 ± 5.3e-05
same,peptide microarray binding signal,"[1]; peptide region: H4 16-28, peptide modifications: H4R19me2a H4K20me1, binder concentration: 500 nM",0.008 ± 0.00032
same,peptide microarray binding signal,"[2]; peptide region: H4 16-28, peptide modifications: H4R19me2a H4K20me1, binder concentration: 10 nM",0.00782 ± 0.00021
same,peptide microarray binding signal,"[2]; peptide region: H4 16-28, peptide modifications: H4R19me2a H4K20me1, binder concentration: 100 nM",0.0127 ± 0.0032
same,peptide microarray binding signal,[3]; [13],0.0308 ± 0.032
same,peptide microarray binding signal,[3]; [14],0.00188 ± 8.8e-05
same,peptide microarray binding signal,[4]; [13],0.000966 ± 4.1e-05
same,peptide microarray binding signal,[4]; [14],0.0015 ± 4.4e-05
